Assay outcomes: PubChem BioAssay, National Center for Advancing Translational Sciences (NCATS)
Compounds with a hit are over-represented: about 11% of the library has one in this group of screens.
Pf growth 96h – P. falciparum growth inhibition at 96 hours; P. falciparum luciferase reporter growth, 96 h; Potency, µM (doses to about 28.7 µM), for the others: top-dose activity change, negative = inhibition, hits mostly inhibitors; 6.9% of 320,000 active; AID 504834; also: % is scaled to controls: 0 for no effect and ±100 for the full control effect
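Compounds incubated with erythrocytes infected by luciferase-expressing P. falciparum (2% hematocrit, 0.05% parasitemia final) for 96 hours, 37 C in 5% CO2. Growth inhibition scored as decreased luciferase luminescence.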
Pf growth 48h – P. falciparum growth inhibition at 48 hours (one generation) | Potency, µM (top dose mostly 28.7 µM), for the others: at the highest dose activity change, negative = inhibition, most hits filed as inhibitors | P. falciparum luciferase growth in erythrocytes, 48 h | 5.9% of 310,000 active; also: % is scaled to controls: 0 for no effect and ±100 for the full control effect
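Read-out is firefly luciferase luminescence from an integrated reporter in P. falciparum, so falling signal marks reduced parasite growth. Infected erythrocytes were at 2% hematocrit and 0.1% parasitemia (final) in Albumax-supplemented RPMI 1640.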
Sm TGR inh – inhibitors of Schistosoma mansoni thioredoxin glutathione reductase | purified TGR, DTNB reduction, TNB absorbance 405 nm | 3% of 360,000 active | Potency, µM (top dose mostly 114 µM), without a hit: top-dose activity change, negative = inhibition, actives largely listed as inhibitors | Q962Y6; also: % is scaled to controls: 0 for no effect and ±100 for the full control effect; nearly all actives have a fitted effect of over 60% in size
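Kinetic colorimetric format: TGR-catalysed, NADPH-driven DTNB reduction monitored via TNB absorbance. Enzyme dispensed at 20 nM; compound exposure 15 min at room temperature before reaction start.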
AMA1-RON2 inh – inhibitors of Plasmodium falciparum AMA1-RON2 interaction; AlphaScreen AMA1-biotinylated RON2 peptide binding; Potency, µM (doses to about 58.2 µM), without a hit: top-dose activity change, negative = inhibition, actives largely listed as inhibitors; 0.2% of 360,000 active; AID 720542;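 also: 0% = vehicle wells and -100% = peptide control; nearly all actives have a fitted effect of over 45% in size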
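AMA1 (3D7) with his tag at 25 nM final met compounds first, then biotinylated RON2 peptide at 25 nM; detection used donor plus acceptor beads, 10 µg/mL apiece, read by AlphaScreen after 30 min at room temperature.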
NS1 inh – inhibitors of influenza NS1 protein function | Potency, µM (series often up to 46.1 µM), without a hit: at the highest dose activity, positive = more growth | 0.4% of 270,000 active | AID 2326; calls by dose curve; also: actives are rising curves; nearly all actives have a fitted effect of over 50% in size
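Growth recovery, yeast-based: influenza A NS1 expressed in S. cerevisiae causes slow growth, and suppressors are detected by OD600. The parent strain without NS1 is used as positive control.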
The depositor's hits bear a star; ? = inconclusive; . = not tested or not shown; [ ] = dose if it differs, or a comment. Unless noted, calls follow the shape of the dose curve; as a rule, active = well fitted curve in the direction sought with a large enough effect; inconclusive = small, poorly fitted or top-dose-only effect, or another doubt; inactive = no such curve, though single readings can be large; an effect the other way counts as inactive or inconclusive. Potency is read from the fitted curve at half-maximal effect.

SMILES	Pf growth 96h	Pf growth 48h	Sm TGR inh	AMA1-RON2 inh	NS1 inh
CCOC(=O)CC1=NN(c2ccccc2)C(=O)/C1=C\c1ccc(OC)cc1OC	?	-13.4%	-7.2%	-28.3%	10.9%
COc1ccc(-n2c(Cc3cccn3C)nnc2SCC(=O)NCc2ccc(F)cc2)cc1	-5.6%	8.28µM*	-35.8%	-5.3%	9.0%
Cc1cc(CC(C)C)n(-c2nc3ccccc3c(=O)n2OCc2ccccc2)n1	11.7µM*	?	4.8%	27.9%	-45.9%
COc1ccccc1NC(=O)c1nn(C)c2c1CS(=O)(=O)c1ccccc1-2	.	.	1.7%	.	.
CCN(CC(O)CON=C1c2ccccc2-c2ccccc21)S(=O)(=O)c1ccc(Cl)cc1 (centres undefined)	?	?	-3.6%	8.8%	17.2%
COc1cc(-c2c(C#N)c(N)nc3c2c(C)nn3-c2ccc(C)c(C)c2)cc(OC)c1OC	-22.3%[5.75 µM]	4.65µM*	0.2%	0.0%	?
CCNc1nc(NC(C)C)nc(Oc2ccc(OCCOc3ccc(C)cc3)nn2)n1	11.7µM*	?	1.1%	11.2%	-46.5%
COC(=O)C(=Cc1ccccc1[N+](=O)[O-])C(=O)OC	9.28µM*	?	7.08µM*	4.5%	-38.3%
CCOc1ccccc1NC(=O)Nc1nnc(N2CCCCCC2)s1	.	.	-5.1%	.	.
Cc1cccc(C)c1NC(=O)CSc1nc2ncccc2o1	.	.	-0.2%	.	.
CNC(=O)OC(C)CNS(=O)(=O)c1ccc(C)cc1 (centres undefined)	11.7µM*	11.4%	-17.1%	-0.8%	5.7%
NC1(C(=O)NC2(C(=O)O)CCCC2)CCCC1	.	.	.	.	-2.8%
CCN(C(=O)CN1CC(C)OC(C)C1)c1c(N)n(Cc2ccccc2)c(=O)[nH]c1=O (centres undefined)	30.0%	1.5%	5.4%	0.0%	.
COCc1cc(C)nc2sc3c(c12)NC(c1ccccc1C(=O)O)N(c1ccc(OC)cc1)C3=O (centres undefined)	.	.	-1.4%	.	.
O=C(O)CCn1cc(C=C2C(=O)NC(=S)NC2=O)c(-c2ccccc2)n1	-17.5%	4.6%	79.4µM*	-8.7%	12.9%
CC1(C(=O)NS(=O)(=O)c2ccc(Cl)cc2)CCN1C(=O)Cc1ccc(Cl)cc1Cl (centres undefined)	.	.	.	1.0%	.
CC(=O)c1cccc(NC(=O)COc2cc3oc(=O)c(CC(C)O)c(C)c3cc2Cl)c1 (centres undefined)	10.4µM*	?	-5.8%	-2.2%	-5.9%
O=C(CCN1N=C(c2ccccc2)CCC1=O)NCC1CCCO1 (centres undefined)	3.7µM*	12.9%	2.9%	0.0%	7.0%
C#CCOCCOCCOCCNc1nc(N2CCN(C(=O)Cn3cc(CCCN=C(N)N)nn3)CC2)nc(N2CCN(C(=O)[C@H](CCCCN)n3cc(CCCC)nn3)CC2)n1	11.7µM*	11.7µM*	-8.9%	-8.0%	.
CCOc1ccc(N2C(=O)CC(N(CCc3ccc(OC)cc3)C(=O)/C=C/C(=O)O)C2=O)cc1 (centres undefined)	?	17.7%	.	-6.0%	2.7%
O=C1N2CCSC2=NC1(NS(=O)(=O)c1ccccc1)C(F)(F)F (centres undefined)	1.04µM*	-11.7%	2.9%	-1.3%	-8.3%
CCOc1ccc(S(=O)(=O)N2CCC(C(=O)NCc3ccccn3)CC2)cc1C	20.7%	13.5%	-8.1%	-5.7%	-24.3%
COc1cc2c(cc1OC)C(COc1cc(C)cc(C)c1)N(C(C)=O)CC2 (centres undefined)	-3.2%	?	6.2%	-1.0%	?
CC1(C)C(=O)C=C[C@]2(C)[C@H]3CC[C@@]4(C)[C@H](c5ccoc5)OC(=O)[C@H]5O[C@]54[C@]3(C)[C@H](O)C[C@@H]12	8.28µM*	11.7µM*	-3.5%	-8.4%	-33.9%
COCCCn1c(=N)c(S(=O)(=O)c2ccccc2)cc2c(=O)n3cccc(C)c3nc21	.	.	4.5%	.	.
SMILES	Pf growth 96h	Pf growth 48h	Sm TGR inh	AMA1-RON2 inh	NS1 inh
COc1cc(CNCCc2ccc(S(N)(=O)=O)cc2)ccc1OCC(=O)NC(C)(C)C	13.1µM*	-17.4%	-8.9%	10.6%[11.6 µM]	-6.3%
COc1ccc(C(=O)NCCCC2CCCC2)cc1OC1CCN(C(C)C)CC1	.	.	.	10.5%	.
CCOC(=O)N1CCC(N2CC34C=CC(O3)C(C(=O)Nc3ccc(F)cc3)C4C2=O)CC1 (centres undefined)	14.7µM*	.	-3.1%	16.9%	-20.1%
COc1ccc(CCC(=O)NCc2ccc3c(c2)CCN3C(=O)c2cccc(C)c2)cc1	.	.	0.9%	.	.
Cc1cc(C)c2cc(C(c3nnnn3CC3CCCO3)N3CCN4CCCC4C3)c(=O)[nH]c2c1 (centres undefined)	-2.4%[5.75 µM]	14.7µM*	22.4µM*	0.0%	?
CCn1c(SC(C)C(=O)Nc2nccs2)nnc1-c1ccncc1 (centres undefined)	-27.3%	4.0%	4.1%	-9.3%	2.5%
COC(=O)[C@H](C)N(Cc1ccc(Cl)c(Cl)c1)S(=O)(=O)CCNC1CCCC1	.	.	.	8.3%	.
CC(=O)c1ccc(NC(=O)/C=C/c2ccc(C)o2)cc1	.	.	11.2µM*	.	.
CCOc1ccc(CN2CCNC(=O)C2CC(=O)O)cc1 (centres undefined)	30.0%	43.2%	-2.6%	-0.5%	-2.0%
S=C(NCc1ccccc1)Nc1ccc2cn[nH]c2c1	-10.8%	10.1%	39.8µM*	-5.5%	0.8%
Cn1c(O)c(/C=C2\C=Nc3ccccc32)c(=O)n(C)c1=O	45.5%	0.4%	-28.2%	0.4%	-1.4%
CN1CCNC(=O)C1CC(=O)NCCc1ccccc1F (centres undefined)	13.1µM*	43.5%	-3.2%	10.4%	2.2%
CN1C(=O)C(=Cc2ccccc2OCCOc2ccc([N+](=O)[O-])cc2)C(=O)N(C)C1=O	11.7µM*	3.8%	-16.1%	13.2%	.
CNC(=O)CSc1nc2nc(C)cc(C)n2n1	-28.9%	.	7.4%	0.0%	0.1%
CCC(=O)Nc1c(S(=O)(=O)c2ccccc2)c2nc3ccccc3nc2n1C(C)c1ccccc1 (centres undefined)	11.7µM*	11.7µM*	-1.6%	-16.2%	12.6%
O=C(N/N=C\c1c(O)ccc2ccccc12)c1cncc(Br)c1	2.33µM*	2.94µM*	-26.4%	85.2%	-70.3%
CCOC(=O)c1cc(OC(=O)c2cccs2)n(-c2ccccc2)n1	-23.3%	5.0%	39.8µM*	-6.3%	-38.5%
CCn1c(N2CCN(Cc3ccc([N+](=O)[O-])cc3)CC2)nc2ccccc21	13.1µM*	?	-6.4%	1.5%	-48.1%
CCC(=O)c1ccc(OCC(=O)OCC(=O)NCCCc2ccccc2)cc1	?	-4.6%	7.2%	12.4%	.
CCCN(CCC)C(=O)Cn1c(=O)n(-c2ccc(C)cc2)c(=O)c2ccc(C(=O)NCc3ccccc3Cl)cc21	.	.	-4.2%	.	.
Cn1cccc1/C=C1\SC(=Nc2ccccc2)NC1=O	7.38µM*	66.6%	-25.0%	-22.7%	-10.0%
COc1cc(OC)c(NC(=O)CCCNC(=O)Cn2cnc3sc(C)c(C)c3c2=O)cc1Cl	-12.8%	-2.1%	0.1%	-9.0%	20.4%
N#CC1=C2SCN(c3ccccc3)CN2C(=O)CC1c1cccs1 (centres undefined)	25.3%	?	?	22.2%	-44.6%
